High-throughput results from PubChem BioAssay.
Most compounds without a hit are left out; they make up all but 1.3% or so of the library.
LAP4 TOR yeast – modulators of LAP4-GFP expression in yeast, primary screen, S. cerevisiae, multiplex flow cytometry, MLPCN library; actives 0.34% (n = 320,000); GFP response vs DMSO, % at 10 µM; 3 h; median GFP as percent of DMSO wells;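 active = GFP response vs DMSO above a set limit, about the screen mean plus 3 SD, cut at about 150% in these data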
CIT2 TOR yeast – modulators of CIT2-GFP expression in yeast, primary screen, S. cerevisiae, GFP fusion, multiplex flow cytometry, MLPCN library; GFP response vs DMSO, % at 10 µM; actives 0.065% (n = 320,000); S. cerevisiae CIT2-GFP strain, 3 h; 100 means same as DMSO wells; AID 2029, 2009;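 active = GFP response relative to DMSO above a set limit, near the screen mean plus 3 SD, cut at about 150% in these data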;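 note: ratio of well median GFP fluorescence to mean of DMSO wells on the plate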
Efflux pump mplx – inhibitors of Candida efflux pumps in yeast, primary screen, S. cerevisiae, Nile Red, multiplex | actives 0.44% (n = 330,000) | S. cerevisiae Candida pump triplex | inhibition, % at 10 µM;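 active = plate passing quality check with inhibition over a set limit, or well fluorescence over plate mean plus 4 SD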;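 note: Nile Red retained in pooled yeast measured as flow cytometry median fluorescence; higher means more Nile Red kept so more efflux inhibition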
MEP2 TOR yeast – modulators of MEP2-GFP levels in yeast, primary screen, S. cerevisiae, multiplex flow cytometry, MLPCN library | S. cerevisiae MEP2-GFP strain, 3 h; 100% = DMSO control level | GFP response vs DMSO, % at 10 µM | actives 0.51% (n = 330,000);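 active = GFP response versus DMSO above a set limit, roughly screen mean plus 3 SD, cut at about 180% in these data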;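 note: median GFP fluorescence of the barcode-gated MEP2-GFP cells per well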
RPL19A TOR yeast – RPL19A-GFP expression modulators in yeast, primary screen, cell-based, S. cerevisiae, multiplex flow cytometry, MLPCN; S. cerevisiae RPL19A-GFP strain, 3 h; stronger effect = lower value; AID 2025, 2009; percent response vs DMSO, % at 10 µM; actives 0.3% (n = 330,000);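 active = percent response vs DMSO below 50%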;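 note: median channel GFP fluorescence of the barcoded RPL19A-GFP strain; lower means less RPL19A-GFP as with rapamycin TOR inhibition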
AGP1-GFP MLPCN – modulators of AGP1-GFP expression in yeast TOR pathway, primary screen, cell-based, multiplex flow cytometry, S. cerevisiae, MLPCN library; 3 h; GFP as percent of DMSO wells; GFP response vs DMSO, % at 10 µM; actives 0.02% (n = 320,000); AID 2066, 2009;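 active = GFP response relative to DMSO above a set limit, near screen average plus 3 SD, cut at about 150% in these data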;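 note: median GFP channel fluorescence of the gated AGP1 strain per well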
Yeast cmpd fluor – compound fluorescence in yeast efflux pump counter-screen; S. cerevisiae AD/pABC3, flow cytometry; actives 4% (n = 1,700); fluorescence ratio to DMSO, % at 10 µM; shares compounds with Efflux pump mplx;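 active = fluorescence ratio to DMSO above its plate's cutoff, the plate mean ratio plus 5 SD, cut at about 210% in these data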;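 note: unstained yeast with no Nile Red so the signal is compound autofluorescence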
Mdr1 pump inh – inhibitors of Candida albicans Mdr1 efflux, confirmation, flow cytometry, singleplex, Cherry Pick1 set; shares compounds with Efflux pump mplx; S. cerevisiae AD/CaMDR1, Nile Red efflux; inhibition, % at 10 µM; actives 1% (n = 1,700); AID 588518, 2011; in the data active = inhibition above about 26%;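 note: higher means more Nile Red retained so more efflux inhibition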
CaCdr2 efflux inh – inhibitors of Candida albicans Cdr2 efflux pump, confirmation, S. cerevisiae AD/CaCDR2, flow cytometry, cherry pick 1, singleplex | shares compounds with Efflux pump mplx | Nile Red retention | Nile Red retention ratio vs DMSO, % at 10 µM | actives 4% (n = 1,700); in the data active = Nile Red retention ratio vs DMSO above about 190%;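 note: higher ratio means more blocking of Cdr2 efflux of the dye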
Cdr1 pump inh – inhibitors of Candida albicans Cdr1 efflux pump, confirmation, S. cerevisiae AD/CaCDR1, flow cytometry, cherry pick 1, singleplex; AID 588522, 2011; inhibition, % at 10 µM; actives 1% (n = 1,700); Nile Red efflux; shares compounds with Efflux pump mplx;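 active = inhibition above the screen-wide mean plus twice its standard deviation, cut at about 32% in these data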
Numbers stand for hits; i = inactive; nt = no result shown.

SMILES	LAP4 TOR yeast	CIT2 TOR yeast	Efflux pump mplx	MEP2 TOR yeast	RPL19A TOR yeast	AGP1-GFP MLPCN	Yeast cmpd fluor	Mdr1 pump inh	CaCdr2 efflux inh	Cdr1 pump inh
CCCCCCCCCC(=O)N/N=C(\C)c1cccnc1	i	nt	1.6	i	i	i	i	i	i	i
COc1ccc(CN2CCN(CCc3ccccc3)C(CCO)C2)c(Cl)c1OC (stereo not given)	i	i	i	i	i	i	nt	nt	nt	nt
Cc1cccc(C)c1OCC(=O)OCC(=O)Nc1ccc(Cl)cn1	i	i	i	i	i	i	nt	nt	nt	nt
CCOc1ccc(-c2cc(C(=O)N3CCN(C)CC3)c3ccccc3n2)cc1	i	i	i	i	i	i	i	i	i	i
COc1ccc(Cn2c(-c3ccccc3)nc3c(c(=O)c4ccccc4n3C)c2=O)cc1	i	i	1.1	i	i	i	i	i	i	i
O=C(NC(=S)Nc1ccccc1N1CCOCC1)c1ccc(-c2cccc(Cl)c2)o1	i	i	11.1	i	i	i	i	i	i	i
O=C(N=C1SC2CS(=O)(=O)CC2N1c1ccc(F)cc1)C1CC1 (stereo not given)	i	i	i	i	i	i	nt	nt	nt	nt
COc1ccc2c(c1)CC/C(=C/c1ccco1)C2=O	i	i	20	i	i	i	i	i	i	i
COc1cccc(-c2nnc(SC(C(=O)c3c[nH]c4ccccc34)c3ccccc3)n2C)c1 (stereo not given)	i	i	0.8	i	i	i	i	i	i	i
C=CCN=C1S/C(=C/c2cccc([N+](=O)[O-])c2)C(=O)N1CC=C	i	i	i	i	i	i	nt	nt	nt	nt
CCN(CC(=O)Nc1ccc2c(c1)OCCO2)C(=O)c1ccccc1Br	i	i	i	i	i	i	nt	nt	nt	nt
CCOC(=O)C1C(C(=O)OC)=C(C2=CCCCC2)c2ccccc2N1S(=O)(=O)C(F)(F)F (stereo not given)	nt	nt	i	nt	nt	nt	nt	nt	nt	nt
Nc1ccc2c(c1)C(=O)c1ccccc1-2	i	i	i	i	i	i	nt	nt	nt	nt
Cc1ccc(C)c(NC(=O)CCC(=O)N/N=C/c2cc([N+](=O)[O-])ccc2O)c1	i	i	1.4	i	i	i	i	i	i	i
Cc1ccccc1NC(=O)CCC(=O)N/N=C/c1cc([N+](=O)[O-])ccc1O	i	i	i	i	i	i	nt	nt	nt	nt
CC(NC(=S)Nc1ccc(F)cc1)C(c1cccs1)N1CCOCC1 (stereo not given)	i	i	i	i	i	i	nt	nt	nt	nt
COc1ccc(CCNC(=O)c2ccc(-c3ccc([N+](=O)[O-])cc3Cl)o2)cc1	i	i	6.7	i	i	i	i	i	i	i
O=C(Nc1ccc(Cl)cc1Cl)c1ccc2c(c1)OCCO2	i	i	i	i	i	i	nt	nt	nt	nt
COc1ccc(S(=O)(=O)N2CCOC2CNC(=O)C(=O)NCc2ccc(F)cc2)cc1OC (stereo not given)	i	i	i	i	i	i	i	i	i	i
CC(C)Oc1ccc(-c2cc(C(=O)NCCN3CCOCC3)c3ccccc3n2)cc1	i	i	i	i	i	i	i	i	i	i
CCn1c(-c2csc(C(C)C)c2)n[nH]c1=S	i	i	11.1	i	i	i	i	i	i	i
Cc1cccc(NC(=O)CSc2nc(C)c(Cc3ccccc3)c(=O)[nH]2)c1C	i	nt	2.1	i	i	i	i	i	i	i
Cc1ccc(OCC(=O)NNC(=O)CSc2ncc(C#N)c(N)n2)cc1	i	i	18	i	i	i	i	i	i	i
Fc1ccc(C2CC(c3ccco3)=NN2c2ccccc2)cc1 (stereo not given)	i	i	i	i	i	i	nt	nt	nt	nt
C/C=C(\C)CN1CCN(c2ccc(C)cc2)CC1	i	i	0.4	i	i	i	i	i	i	i
SMILES	LAP4 TOR yeast	CIT2 TOR yeast	Efflux pump mplx	MEP2 TOR yeast	RPL19A TOR yeast	AGP1-GFP MLPCN	Yeast cmpd fluor	Mdr1 pump inh	CaCdr2 efflux inh	Cdr1 pump inh
Cc1cc(C)c(NC(=O)Cn2c(=O)n(Cc3ccco3)c(=O)c3ccccc32)c(C)c1	i	i	1.1	i	i	i	i	i	i	i
CCn1ncc(Br)c1C(=O)Nc1sc2c(c1C(=O)OC)CCC2	i	i	i	i	i	i	i	i	i	i
NC(=S)N/N=C/c1ccc2ccccc2c1	i	i	8.2	i	i	i	i	i	i	i
CCn1c(=O)c(C(=O)Nn2c(C)nc3ccccc3c2=O)c(O)c2ccccc21	i	i	i	i	i	i	nt	nt	nt	nt
COc1ccccc1NC(=O)COC(=O)c1cc([N+](=O)[O-])ccc1N1CCCC1	i	i	0.9	i	i	i	i	i	i	i
CS/C(=N\S(=O)(=O)c1ccccc1)c1ccccc1	i	i	i	i	i	i	nt	nt	nt	nt
O=C(NC1CCCCC1)c1cc2ccccc2cc1O	i	i	1.1	i	i	i	i	i	i	i
O=C(NNC(=O)c1ccccc1O)c1ccco1	i	i	i	i	i	i	nt	nt	nt	nt
COc1cc2c(cc1OC)CN(C(=S)Nc1cccc(Cl)c1C)CC2	i	i	0.7	i	i	i	i	i	i	i
Cc1cc(C)cc(OCC(=O)Nc2cnn(CCCC(=O)O)c2)c1	i	i	i	i	i	i	nt	nt	nt	nt
COc1ccccc1CNC(=O)COc1ccccc1OC	i	i	1.0	i	i	i	i	i	i	i
COc1ccc(C(=O)NCc2ccc3c(c2)OCO3)cc1S(=O)(=O)N(C)Cc1ccccc1	i	i	7.6	i	i	i	i	i	i	i
N#C/C(=C/c1ccc(Br)s1)C(=O)NCCc1c[nH]c2ccccc12	i	i	5.5	i	i	i	i	i	i	i
COc1ccccc1CC(=O)Nc1ccc(S(=O)(=O)N2CCOCC2)cc1	i	i	i	i	i	i	nt	nt	nt	nt
